Assay outcomes deposited in PubChem by The Scripps Research Institute Molecular Screening Center.
Rows were chosen to be rich in hits. Some 2.8% of all compounds tested hit in one or more screens of this group.
DAGLB inh: blocks human DAGLB lipase activity; Q8NCG7; HEK293T DAGLB membrane lysate, EnzChek fluorogenic substrate; inhibition, % at 5.17 µM; actives 0.059% (n = 340,000); AID 504411; in the data active = inhibition above about 34%;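 note: 0% = enzyme with vehicle and 100% = wells lacking enzyme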
Target sequence (Q8NCG7 whole entry, looked up): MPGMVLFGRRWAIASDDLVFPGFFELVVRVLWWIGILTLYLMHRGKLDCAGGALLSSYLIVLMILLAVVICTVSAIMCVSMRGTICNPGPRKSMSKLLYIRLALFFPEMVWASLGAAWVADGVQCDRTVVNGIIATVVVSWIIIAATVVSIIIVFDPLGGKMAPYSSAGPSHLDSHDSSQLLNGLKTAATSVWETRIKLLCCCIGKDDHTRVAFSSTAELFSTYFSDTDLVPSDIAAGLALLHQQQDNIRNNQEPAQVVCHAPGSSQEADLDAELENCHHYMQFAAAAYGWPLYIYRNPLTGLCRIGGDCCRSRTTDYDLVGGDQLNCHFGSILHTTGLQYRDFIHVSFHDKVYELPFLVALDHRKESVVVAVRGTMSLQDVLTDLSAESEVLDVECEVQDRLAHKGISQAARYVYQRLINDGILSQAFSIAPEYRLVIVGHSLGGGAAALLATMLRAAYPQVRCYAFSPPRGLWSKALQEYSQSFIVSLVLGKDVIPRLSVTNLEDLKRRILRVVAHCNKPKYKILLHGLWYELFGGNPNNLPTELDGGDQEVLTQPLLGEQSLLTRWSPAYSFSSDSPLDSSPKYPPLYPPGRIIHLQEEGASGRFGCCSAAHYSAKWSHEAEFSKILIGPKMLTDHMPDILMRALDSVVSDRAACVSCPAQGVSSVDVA
pPAFAH FP inh: inhibitors of human plasma PAF acetylhydrolase (pPAFAH); Q13093; recombinant pPAFAH, FP-rhodamine probe fluorescence polarization; inhibition, % at 3.39 µM; actives 1.5% (n = 330,000); AID 463082;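 active = inhibition above the mean inhibition across the screen plus 3 SD, cut at about 25% in these data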;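 note: inhibitors block binding of the rhodamine activity-based probe so polarization drops; 0% = enzyme with DMSO and 100% = wells lacking pPAFAH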
PAFAH2 FP inh: PAFAH2 (human) inhibition; recombinant PAFAH2, FP-rhodamine activity probe, fluorescence polarization; actives 0.99% (n = 340,000); AID 492956; Q99487; inhibition, % at 3.39 µM;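 active = inhibition above the mean over all tested compounds plus 3 SD, cut at about 30% in these data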;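 note: inhibitors block probe labeling of enzyme so polarization drops; 0% = enzyme with DMSO and 100% = wells lacking PAFAH2 protein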
HTRA1 inhibitor: inhibitors of human serine peptidase HTRA1; inhibition, % at 5.96 µM; actives 0.5% (n = 340,000); recombinant HTRA1, FP-rhodamine activity-based probe, fluorescence polarization; Q92743; in the data active = inhibition above about 36%;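 note: 0% = enzyme with DMSO and 100% = wells lacking enzyme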
PAFAH1B2 inh: blocks human PAF acetylhydrolase 1b catalytic subunit 2 | actives 1.2% (n = 340,000) | inhibition, % at 3.39 µM | P68402 | recombinant PAFAH1B2, FP-rhodamine activity probe, fluorescence polarization;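 active = inhibition above the mean of all tested compounds plus 3 SD, cut at about 24% in these data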;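 note: 0% = enzyme with DMSO and 100% = wells lacking PAFAH1B2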
PAFAH1B3 inh: blocks human PAF acetylhydrolase 1B catalytic subunit 3. Q15102. actives 0.28% (n = 340,000). recombinant PAFAH1B3, FP-rhodamine probe, fluorescence polarization. inhibition, % at 3.39 µM. AID 492972;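 active = inhibition above the screen-wide average of all tested compounds plus 3 SD, cut at about 25% in these data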;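 note: 0% = enzyme with DMSO only and 100% = wells lacking PAFAH1B3 protein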
HTRA1 conf: confirmation of human HTRA1 inhibitors. shares compounds with HTRA1 inhibitor. recombinant HTRA1, FP-rhodamine activity-based probe, fluorescence polarization. inhibition, % at 5.96 µM. actives 66% (n = 1,600);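 active = mean inhibition over three repeats above a set limit taken from the earlier primary screen, cut at about 37% in these data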;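 note: 0% = HTRA1 with DMSO and 100% = wells lacking HTRA1; inhibitors block probe binding so polarization drops and inhibition rises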
Starred values were filed as active, the others as inactive; x = no result given.

SMILES	DAGLB inh	pPAFAH FP inh	PAFAH2 FP inh	HTRA1 inhibitor	PAFAH1B2 inh	PAFAH1B3 inh	HTRA1 conf
Cc1ccccc1C1C(C#N)=C2N=C(N)c3c(sc4c3CCCCC4)N2C2=C1C(=O)CCC2 (stereo not given)	3	23	20	50*	4	11	27
C/C(=N/NC(=O)c1cc(O)c(O)c(O)c1)c1ccc([N+](=O)[O-])cc1	7	x	7	76*	11	14	57*
COc1cccc(N2CCN(C(=O)C3CCN(S(=O)(=O)c4cccs4)CC3)CC2)c1	2	1	7	-2	-5	-2	x
CCOC(=O)c1cc(-c2ccccc2)sc1NC(=O)CSc1nncs1	-8	24	-6	-33	2	12	x
COc1cccc2c1C(=O)c1c(O)c3c(c(O)c1C2=O)CC(O)(C(C)=O)CC3OC1CC(N(C)C)C(O)C(C)O1 (stereo not given)	-13	x	62*	68*	59*	46*	68*
Cc1ccc(NC(=O)CS(=O)CC(=O)Nc2ccccc2-c2ccc(C)o2)cc1 (stereo not given)	-3	5	-5	57*	18	4	-9
CC[C@H](C)/C=C/C1=CC2=C(Cl)C(=O)[C@@]3(C)OC(=O)C(C(=O)[C@H](C)[C@@H](C)O)=C3C2=CO1	31	15	5	54*	4	15	68*
Cc1ccc(S(=O)(=O)NCCC(=O)OCC(=O)NC(=O)c2cccn2C)cc1	3	15	0	2	9	9	x
COc1ccc(C(=O)O)cc1S(=O)(=O)Nc1ccccc1C(=O)NCc1ccc2c(c1)OCO2	-2	4	2	7	2	3	x
CCn1c(N)nc2c1c(=O)n(C)c(=O)n2C	1	8	9	2	1	1	x
Cc1cc2nc3c(=O)n(C4CCCCC4)c(=O)[nH]c3nc2cc1N	-77	x	20	58*	4	5	28
O=c1c2ccccc2nc(N/N=C/c2c(O)ccc3ccccc23)n1O	20	34*	0	62*	3	11	68*
CCOc1cc(C(=S)N2CCOCC2)ccc1OC(=O)c1cc(OC)c(OC)c(OC)c1	-2	5	-6	7	2	13	x
N#Cc1c(N)nc2c3c(sc(=N)c2c1N)NC(=O)CC3c1c(F)cccc1Cl (stereo not given)	5	27*	4	63*	-17	2	25
COc1ccc2c(c1)-c1c(ssc1=S)C(C)(C)N2	36*	14	14	38*	5	5	37*
CCCCCCCCCCCCCCCC[N+](C)(C)CCl	-1	x	-2	65*	-4	6	74*
CCn1nc(C(=O)NNC(=O)c2ccccc2)c2ccccc2c1=O	0	0	4	-2	0	8	x
Cc1oc2c(O)c(O)ccc2c(=O)c1-c1ccc(Cl)cc1	25	30*	23	69*	5	22	91*
Nc1ccc(N2CCCCC2)cc1N1CCCCC1	4	14	-3	51*	0	3	59*
Cc1nn(C(=O)c2ccco2)c(C)c1Sc1ccc(Cl)cc1	0	-1	5	6	4	1	x
CCc1ccc(CNc2ccc(N3CCN(C(C)=O)CC3)cc2)cc1	5	30*	-8	42*	0	-2	4
CC1(C)Cc2c(sc3c2c(=O)n(-c2cccc(Cl)c2)c(=O)n3CC(N)=O)CO1	-1	0	7	4	3	3	x
CCOC(=O)C1CCN(C2=C(NS(=O)(=O)c3ccc(Br)cc3)C(=O)c3ccccc3C2=O)CC1	30	16	10	47*	17	7	65*
CC(=O)NC(c1ccccc1)c1cc([N+](=O)[O-])c2cccnc2c1O (stereo not given)	12	13	7	53*	3	8	69*
CC(Oc1ccc(Br)cc1)C(=O)Nc1ccc(S(=O)(=O)N(C)C2CCN(C)CC2)cc1 (stereo not given)	0	0	4	-5	1	6	x
SMILES	DAGLB inh	pPAFAH FP inh	PAFAH2 FP inh	HTRA1 inhibitor	PAFAH1B2 inh	PAFAH1B3 inh	HTRA1 conf
O=C(O)C1C=CC(C(=O)O)c2ccccc21 (stereo not given)	-5	x	x	10	x	x	x
CC(=O)NC(c1ccc(C)cc1)c1cc(Cl)c2cccnc2c1O (stereo not given)	15	x	1	62*	3	8	76*
CCc1cc(=O)oc2cc(C)cc(OC(=O)c3ccco3)c12	3	3	0	48*	3	0	26
CC(C)(C)c1cc(C(=O)N/N=C/c2ccccc2O)n(-c2ccccc2)n1	6	10	-5	37*	18	-12	51*
C[C@H]1CN([C@@H](C)CO)C(=O)CCCn2nncc2CO[C@H]1CN(C)C(=O)Nc1ccc2c(c1)OCO2	-2	x	x	0	x	x	x
N#CCN(N=Nc1ccccc1)c1ccccc1	-4	11	-3	-3	-2	5	x
CC1(OC(=O)CCc2ccccc2)C(=O)C=C2C=C(c3ccc(C#N)cc3)N(Cc3ccccc3)C=C2C1=O (stereo not given)	8	15	0	25	-7	-5	x
OCC1(CCOc2ccccc2)CCN(C2Cc3ccccc3C2)CC1	-2	5	8	-2	-1	1	x
O=S(=O)(c1cccnc1)N1CCn2cccc2C1c1ccccc1F (stereo not given)	1	0	8	77*	3	11	29
O=C(CC1SC(N2CCCCC2)=NC1=O)Nc1cccc(C(=O)N2CCCC(C(F)(F)F)C2)c1 (stereo not given)	7	x	-2	0	9	11	x
COc1ccc(-c2ccc3oc(-c4ccsc4)cc(=O)c3c2)cn1	-1	-8	4	-3	0	-1	x
Cc1cccc(C)c1NC(=S)NCCc1ccc(O)c(O)c1	2	12	-1	48*	3	8	109*
COc1ccc(/C=N\NC(=O)c2ccc(=O)[nH]n2)cc1O	-2	2	7	1	-1	1	x
Cc1[nH]c(SCC(=O)c2c(N)n(C)c(=O)n(C)c2=O)nc1Cc1ccccc1	-1	4	8	-2	5	6	x
CSc1ncccc1C(=O)OCC(=O)Nc1ccc2c(c1)OCO2	-4	5	29	2	1	2	x
Nc1sc2c(c1C(=O)NC1CC1)CCCC2	-4	5	8	47*	4	11	8
Oc1ccc(N=Nc2c(O)ccc3ccccc23)cc1	49*	13	10	63*	-5	10	43*
O=S(=O)(Nc1ccc(NS(=O)(=O)c2ccccc2)c2ccccc12)c1ccccc1	1	x	x	-16	x	x	x
COc1cccc(CNc2ccc(N3CCC(C)CC3)cc2)c1OC	14	15	0	52*	3	7	46*
O=C1C=C(N2CCOCC2)c2cccc3cccc1c23	-3	x	x	43*	x	x	8
NS(=O)(=O)c1ccc(NC(=O)COC(=O)c2cnc(Cl)c(Cl)c2)cc1	0	-4	6	-1	3	12	x
